# In PubChem BioAssay (NCATS):
# Inconclusive results are not listed. Values without a mark were called inactive. The source made the active and inactive calls. The call rests on the fitted dose curve; in most records, active means well fitted cell-killing curve with a large enough effect; inconclusive means small, poorly fitted or top-dose-only effect, or effect the other way; inactive means flat fitted curve, though single readings scatter.
# System: OV90
# Assay: Primary qHTS to identify gynecologic anti-cancer compounds using libraries of approved drugs and bioactive compounds (AID 1345084); further: nearly all actives have a fitted effect of over 55% in size
# Settings: Gynecologic cancer cell panel viability, ATPlite luminescence, 48 h; series mostly up to 57.5 µM; activity change, negative = cytotoxicity: at the top concentration
# Procedure, shortened: (§1)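 Measured: luminescence after ATPlite addition (15 min, RT). Exposure: 48 h, 37 C, 5% CO2.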
# On the % scale 0 is the no-effect control and ±100 the full control effect; potency means the concentration at half of the fitted maximal effect.
SMILES,"activity change, negative = cytotoxicity",Potency
C=C(C)C(=O)OC1[C@@H]2C(=C)C(=O)O[C@@H]2C[C@@H](C)[C@@H]2C=CC(=O)[C@@]12C (stereo partly drawn),-2.28% [at 38.5 µM],
COc1cc2ncnc(Nc3ccc(Oc4ccccc4)cc3)c2cc1OC,-27%,
CCC(C)n1cc(C)c2c(C(=O)NCc3c(C)cc(C)[nH]c3=O)cc(-c3ccc(N4CCNCC4)nc3)cc21 (stereo not drawn),-25.6%,
CC(C)[C@@H](C)/C=C/[C@@H](C)[C@H]1CC[C@H]2C3=CC=C4C[C@@H](O)CC[C@]4(C)C3=CC[C@]12C,-0.495%,
Cn1c(NC[C@@H](N)Cc2ccccc2)nc(-c2ccncc2)c(-c2ccc3ccccc3c2)c1=O,-7.97%,
CC1(C)CC[C@]2(C(=O)OC3OC(CO)C(O)C(O)C3O)CC[C@]3(C)C(=CCC4[C@@]5(C)CC[C@H](OC6OC(C(=O)O)C(O)C(O)C6O)C(CO)(CO)C5CC[C@]43C)[C@@H]2C1 (stereo partly drawn),-19.7% [at 11.6 µM],
Nc1ncnc2c1ncn2[C@@H]1O[C@H](CO)C[C@H]1O,-0.788%,
COc1ccc(C(=O)N(CCC(C)C)Cc2nc(C)c(C)n2Cc2ccccc2C)c(OC)c1,-9.42%,
O=C(Nc1ccc(F)cc1)N1CCc2ccccc2C1c1ccc(C(F)(F)F)cc1 (stereo not drawn),-13.3%,
Cc1ccc(C(=O)N2CCN(c3ccc([N+](=O)[O-])cc3)CC2)cc1Cl,-0.463%,
CN(C)C(=O)c1cc2cnc(Nc3ccc(N4CCNCC4)cn3)nc2n1C1CCCC1,1.26%,
C=C1/C(=C/C=C2\CCC[C@]3(C)[C@@H]([C@H](C)/C=C/C(=O)C4CC4)CC[C@@H]23)C[C@@H](O)C[C@@H]1O,-3.52%,
CC1OC2OC3C(OCC(O)C3O)OC(=O)C34CCC(C)(C)CC3C3=CCC5C6(C)CC(O)C(OC7OC(CO)C(O)C(O)C7OC7OCC(OC(=O)CC(C)(O)CC(=O)OC1C(OC1OCC(O)C(O)C1O)C2O)C(O)C7O)C(C)(CO)C6CCC5(C)C3(C)CC4O (stereo not drawn),,10 µM (active)
CC(C)(C)c1ccc(-c2nc3ccccc3[nH]2)cc1,,1.41 µM (active)
COc1cc(O)c(C(=O)CCc2ccc(O)cc2)c(O[C@@H]2O[C@H](CO)[C@@H](O)[C@H](O)[C@H]2O)c1,-11.1% [at 25.3 µM],
CN1CCN(C(=O)c2ccc(Nc3nccc(-c4cccs4)n3)cc2Cl)CC1,2.02%,
Cc1ccc2c(Nc3ccc(Cl)cc3)nccc2c1Nc1ncccc1-c1ncnc2nc[nH]c12,,5.01 µM (active)
Cc1ccc(C2(COC(=O)C(C)C)CO2)c(OC(=O)C(C)C)c1 (stereo not drawn),-1.37% [at 38.5 µM],
CC1(C)CC23[C@@H]4CC(=O)[C@@H]2COC(=O)[C@@H]3CC[C@H]41,1.31%,
COc1cc2ncnc(Oc3cccc(NC(=O)Nc4cc(C(C)(C)C(F)(F)F)on4)c3)c2cc1OC,-27.1%,
O=C(NNc1ccccc1)c1ccncc1,-29.8%,
CN(CCCNC(=O)c1ccc2nc3c(c(Cl)c2c1)CCCC3)Cc1ccccc1,-9.28%,
CCN(CCCOc1ccc2c(Nc3cc(CC(=O)Nc4cccc(F)c4)[nH]n3)ncnc2c1)CCOP(=O)(O)O,-27.2%,
OCC(Cc1ccccc1)Nc1nc(Oc2ccc3c(c2)CCC3)nc2c1ncn2Cc1ccc(-c2ccccc2)cc1 (stereo not drawn),-0.138%,
CCN(CC)c1ccc(C(=C2C=CC(=[N+](CC)CC)C=C2)c2cc(S(=O)(=O)O)ccc2S(=O)(=O)[O-])cc1,,12.6 µM (active)
O=C(NC(NC(=S)Nc1ccc(F)c([N+](=O)[O-])c1)C(Cl)(Cl)Cl)C(c1ccccc1)c1ccccc1 (stereo not drawn),5.28% [at 25.3 µM],
Cc1[nH]c(/C=C2\C(=O)Nc3ccc(F)cc32)c(C)c1C(=O)NC[C@H](O)CN1CCOCC1,-12.4%,
CC1CCC2C(=CCC(O)C2(C)C)C1(C)Cc1c(O)cc(CO)c(C=O)c1O (stereo not drawn),-2.2% [at 38.5 µM],
CCCCn1c(-c2ccccc2)nc(-c2ccccc2)c1CN(Cc1ccc2c(c1)OCO2)Cc1ccc2c(c1)OCO2,-24.9%,
O=C(NCc1ccc(Oc2ccccc2)cc1)c1nc(-c2cc(Br)c(O)c(Br)c2)no1,-7.29%,

# System: PA-1
# Assay: as above
# Settings: Gynecologic cancer cell panel viability, ATPlite luminescence, 48 h; series mostly up to 57.5 µM; activity change, negative = cytotoxicity: at the top concentration
# Procedure, shortened: as §1
SMILES,"activity change, negative = cytotoxicity",Potency
O=[N+]([O-])c1ccc(-[n+]2nc(-c3ccccc3)nn2-c2ccc(I)cc2)cc1,-22.6%,
COc1ccccc1NC(=O)Nc1ccc2ccccc2c1,-10.7%,
CCC(C)n1cc(C)c2c(C(=O)NCc3c(C)cc(C)[nH]c3=O)cc(-c3ccc(N4CCNCC4)nc3)cc21 (stereo not drawn),5.19%,
CC(C)[C@@H](C)/C=C/[C@@H](C)[C@H]1CC[C@H]2C3=CC=C4C[C@@H](O)CC[C@]4(C)C3=CC[C@]12C,-2.69%,
Cn1c(NC[C@@H](N)Cc2ccccc2)nc(-c2ccncc2)c(-c2ccc3ccccc3c2)c1=O,11.6%,
CC1(C)CC[C@]2(C(=O)OC3OC(CO)C(O)C(O)C3O)CC[C@]3(C)C(=CCC4[C@@]5(C)CC[C@H](OC6OC(C(=O)O)C(O)C(O)C6O)C(CO)(CO)C5CC[C@]43C)[C@@H]2C1 (stereo partly drawn),,3.16 µM (active)
COc1ccc(C(=O)N(CCC(C)C)Cc2nc(C)c(C)n2Cc2ccccc2C)c(OC)c1,-10.7%,
O=C(Nc1ccc(F)cc1)N1CCc2ccccc2C1c1ccc(C(F)(F)F)cc1 (stereo not drawn),-11.4%,
Cc1ccc(C(=O)N2CCN(c3ccc([N+](=O)[O-])cc3)CC2)cc1Cl,-6.54%,
C=C1/C(=C/C=C2\CCC[C@]3(C)[C@@H]([C@H](C)/C=C/C(=O)C4CC4)CC[C@@H]23)C[C@@H](O)C[C@@H]1O,-15.1%,
CC(C)(C)c1ccc(-c2nc3ccccc3[nH]2)cc1,,1 µM (active)
CN1CCN(C(=O)c2ccc(Nc3nccc(-c4cccs4)n3)cc2Cl)CC1,-10.8%,
COc1ccccc1-c1cc(Nc2cccc(CS(N)(=O)=O)c2)ncn1,,22.4 µM (active)
Cc1ccc(C2(COC(=O)C(C)C)CO2)c(OC(=O)C(C)C)c1 (stereo not drawn),-8.08% [at 38.5 µM],
CC1(C)CC23[C@@H]4CC(=O)[C@@H]2COC(=O)[C@@H]3CC[C@H]41,-1.42%,
COc1cc2ncnc(Oc3cccc(NC(=O)Nc4cc(C(C)(C)C(F)(F)F)on4)c3)c2cc1OC,9.99%,
CN(CCCNC(=O)c1ccc2nc3c(c(Cl)c2c1)CCCC3)Cc1ccccc1,-16.6%,
C=CC(=O)Nc1cc(Nc2nccc(-c3cn(C)c4ccccc34)n2)c(OC)cc1N(C)CCN(C)C,,25.1 µM (active)
CCN(CC)c1ccc(C(=C2C=CC(=[N+](CC)CC)C=C2)c2cc(S(=O)(=O)O)ccc2S(=O)(=O)[O-])cc1,,3.55 µM (active)
O=C(NC(NC(=S)Nc1ccc(F)c([N+](=O)[O-])c1)C(Cl)(Cl)Cl)C(c1ccccc1)c1ccccc1 (stereo not drawn),-3.24% [at 25.3 µM],
CC1CCC2C(=CCC(O)C2(C)C)C1(C)Cc1c(O)cc(CO)c(C=O)c1O (stereo not drawn),3.69% [at 38.5 µM],
CCCCn1c(-c2ccccc2)nc(-c2ccccc2)c1CN(Cc1ccc2c(c1)OCO2)Cc1ccc2c(c1)OCO2,-20.3%,
O=C(NCc1ccc(Oc2ccccc2)cc1)c1nc(-c2cc(Br)c(O)c(Br)c2)no1,3.35%,
